“And” between values parts separate entries of the source, which are not always exact repeats. Equal values may be shown once. In all, about 16,000 compounds went through this assay and about 5,800 (36%) were called active. Not shown: some 23% with an inconclusive outcome. Some of the results follow. Values without a mark were called inactive. Calls follow the shape of the dose curve; as a rule, active = well fitted curve in the direction sought with a large enough effect; inconclusive = small, poorly fitted or top-dose-only effect, or effect the other way; inactive = no such curve, though single readings can be large or run the other way.
The compounds below were run against Cytochrome P450 2C19 (Homo sapiens) (UniProt P33261) (assay: Cytochrome panel assay with activity outcomes). Conditions: recombinant CYP, pro-luciferin dealkylation, luminescence, p450-cyp2c19; series mostly up to 57.1 µM; activity, negative = inhibition: at the top concentration.
% is scaled to controls: 0 for no effect and ±100 for the full control effect.

Sequence of Cytochrome P450 2C19 (Homo sapiens) (P33261 whole entry, looked up): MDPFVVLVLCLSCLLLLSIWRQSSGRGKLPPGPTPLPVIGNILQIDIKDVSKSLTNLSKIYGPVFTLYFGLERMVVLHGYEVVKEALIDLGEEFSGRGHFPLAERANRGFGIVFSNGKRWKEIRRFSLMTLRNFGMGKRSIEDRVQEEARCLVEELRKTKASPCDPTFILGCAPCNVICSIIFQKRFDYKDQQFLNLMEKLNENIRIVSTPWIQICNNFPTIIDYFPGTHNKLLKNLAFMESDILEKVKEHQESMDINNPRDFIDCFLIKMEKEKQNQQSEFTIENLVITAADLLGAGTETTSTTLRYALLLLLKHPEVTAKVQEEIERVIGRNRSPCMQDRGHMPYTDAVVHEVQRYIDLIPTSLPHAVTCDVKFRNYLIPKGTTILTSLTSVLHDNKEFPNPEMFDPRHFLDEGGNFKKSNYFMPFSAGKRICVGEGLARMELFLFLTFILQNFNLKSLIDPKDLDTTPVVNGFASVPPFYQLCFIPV

Question: N#Cc1cccc(-c2nc3cnc(Nc4ccccc4)nc3n(C[C@H]3CCCO3)c2=O)c1 was tested. Which “activity, negative = inhibition” value did it give?
Answer: The value was 5.15%.

Question: Which activity, negative = inhibition does the source give for O=C(CSC1=NCCN1)Nc1ccccc1 here?
Answer: Its activity, negative = inhibition is -1.95% [at 11.4 µM].

Question: O=C(CCCCn1c(=S)[nH]c2ccsc2c1=O)NCc1ccco1 was tested. Which AC50 did it give?
Answer: Its AC50 is 14.1 µM (active).

Question: With Cc1ccccc1Oc1ncnc2sccc12 as the compound, how does the AC50 read?
Answer: The AC50 was 3.55 µM (active).

Question: CNC(=S)N1CCN(c2cccc(OC)c2)CC1 was tested. Which AC50 did it give?
Answer: Its AC50 is 7.08 µM (active).

Question: For CCCN(C(=S)Nc1ccccc1)C1CCS(=O)(=O)C1 (stereo unspecified), which “activity, negative = inhibition” value is on record?
Answer: Its value is -23.4%.

Question: CN1CCN(c2ccc([N+](=O)[O-])cc2NC(=O)c2ccccc2Cl)CC1 was tested. Which “activity, negative = inhibition” value did it give?
Answer: Its value is -22%.

Question: CCC(NC(=O)c1ccccc1NC(=O)c1ccco1)C(=O)NC1CCCCC1 (stereo unspecified) was tested. Which AC50 did it give?
Answer: Its AC50 is 15.8 µM (active).

Question: Cc1ccc(CC(=O)N2CC(C)OC(C)C2)cc1 (stereo unspecified) was tested. Which AC50 did it give?
Answer: The AC50 was 8.91 µM (active).

Question: Which AC50 does the source give for O=C1N/C(=C\c2ccc(N3CCOCC3)c(F)c2)C(=O)N1Cc1ccccc1 here?
Answer: Its AC50 is 14.1 µM (active).

Question: C=C(C)COc1ccc(-c2n[nH]c(C)c2-c2ccc(OC)cc2)c(O)c1 was tested. Which AC50 did it give?
Answer: The AC50 was 2.24 µM (active).

Question: Which “activity, negative = inhibition” value does the source give for CN1CCCC2(CCN(C(=O)c3cccn3C)CC2)C1 here?
Answer: The value was -6.51%.

Question: How did the AC50 turn out when Clc1ccc(/C=N/c2c(-c3ccc(Cl)cc3)nc3n2CCS3)cc1 was run?
Answer: Its AC50 is 14.1 µM (active).

Question: For CN1CCN(c2nc3cc(C(F)(F)F)ccc3n3cccc23)CC1, which AC50 is on record?
Answer: The AC50 was 12.6 µM (active).

Question: Which “activity, negative = inhibition” value does the source give for CN(C)Cc1ccccc1-c1nc(NCc2cccs2)c2ccccc2n1 here?
Answer: The value was 21.4%.

Question: For CO[C@H]1COC(=O)C/C=C\[C@H](C)[C@@H](NS(=O)(=O)c2ccc(C)cc2)COC(=O)C/C=C\[C@@H]1C, which activity, negative = inhibition is on record?
Answer: The activity, negative = inhibition was 1.28% [at 11.4 µM] and 16.7% [at 11.4 µM].

Question: CCCNC(=O)OC[C@H]1O[C@@H](CCO/N=C\[C@@H](NS(=O)(=O)c2ccc(C)cc2)[C@H](C)/C=C\CC(=O)OC)C=C[C@@H]1Oc1ccc(OC)cc1 was tested. Which AC50 did it give?
Answer: Its AC50 is 3.16 µM (active).

Question: With CC(C)Oc1ccc(C(=O)Nc2ccc(NC(=O)c3ccco3)c(Cl)c2)cc1 as the compound, how does the AC50 read?
Answer: Its AC50 is 3.98 µM (active).

Question: For Cc1cccc(NC(=S)NNC(=O)c2csc3c2CCCC3)c1, which AC50 is on record?
Answer: The AC50 was 10 µM (active).

Question: Cc1cn([C@H]2C[C@H](O)[C@@H](COC(N)=O)O2)c(=O)[nH]c1=O was tested. Which “activity, negative = inhibition” value did it give?
Answer: Its value is 35.3% [at 11.4 µM].

Question: Which AC50 does the source give for CCOc1cc(NC(=S)NCC2CCCO2)c(OCC)cc1NC(=O)c1cccc(C)c1 (stereo unspecified) here?
Answer: Its AC50 is 11.2 µM (active).

Question: For COCCNc1ccnc(-c2c(C)noc2C)n1, which “activity, negative = inhibition” value is on record?
Answer: Its value is -17.2%.

Question: How did the AC50 turn out when COc1ccc(Oc2nc(C)cc(C)c2S(=O)(=O)c2ccc(C)cc2)cc1 was run?
Answer: The AC50 was 14.1 µM (active).

Question: Which activity, negative = inhibition does the source give for C/C(CCN1CCc2nc(-c3ccccc3)c(-c3ccccc3)cc2C1)=N\OC[C@@H](O)COCc1ccco1 here?
Answer: Its activity, negative = inhibition is -21.9% [at 11.4 µM].

Question: With CCCCCCCCCCCCCCCC(=O)C(F)(F)F as the compound, how does the “activity, negative = inhibition” value read?
Answer: Its value is 19.4%.

Question: N#Cc1cccc(NC(=O)N2CCC3(CC2)CCN(C(=O)c2cccc(F)c2)CC3)c1 was tested. Which “activity, negative = inhibition” value did it give?
Answer: Its value is -25.9%.

From PubChem BioAssay AID1851 (National Center for Advancing Translational Sciences (NCATS), 2009)
